Our source for the Potency values is PubChem BioAssay (Tox21).

Where “and” joins values, the source holds several entries; their conditions need not be identical. Equal entries are not always repeated. Results filed as inconclusive are left out. Where a call stands in place of a potency, no number is given. Calls of active or inactive are those of the source. The call rests on the fitted dose curve; in most records, active means well fitted cell-killing curve with a large enough effect in the repeat runs; inconclusive means weak or mixed curves; inactive means no such curve, though single readings can be large or run the other way.
Potency means the concentration at half of the fitted maximal effect.

This experiment is described as follows: qHTS assay for identifying genotoxic compounds that show differential cytotoxicity against isogenic chicken DT40 cell lines with known DNA damage response pathways - Rad54/Ku70 mutant cell line (AID 743015). Further: nearly all actives have a fitted effect of over 60% in size. As to conditions: DT40 Rad54/Ku70 mutant viability, CellTiter-Glo, 40 h; series mostly up to 66.8 µM. An excerpt:
National Center for Advancing Translational Sciences [NCATS]
NIH Chemical Genomics Center [NCGC]
U.S. Environmental Protection Agency [EPA]
National Institutes of Environmental Health Sciences [NIEHS]
National Toxicology Program [NTP]
U.S. Food and Drug Administration [FDA]
DNA repair pathways play a critical role in cellular homeostasis by repairing DNA damage induced by endogenous processes and xenobiotics. Isogenic chicken DT40 cell lines deficient in different DNA repair pathways can be used to identify genotoxic compounds and aid in characterizing the nature of the DNA damage induced. Two DNA repair-deficient cell lines with disrupted genes, Rad54/Ku70 or Rev3, were used to screen the Tox21 10K compound library. Possible genotoxicity was based on the presence of a significant increase in cytotoxicity in one or more of the DNA repair-deficient cell lines compared to that observed in the parental DNA repair-proficient cell line. CellTiter Glo viability assay (Promega, Madison, WI) was used to measure cell viability in these cells after compound treatment. This assay includes the data from the Rad54/Ku70 mutant cell line.
Tox21 Assay Protocol Summary:
300 DT40 mutant cells in 5 uL/well were dispensed into white, solid-bottom 1536-well plates using a Multidrop Combi (ThermoFisher Scientific, Waltham, MA) dispenser. After the assay plates were incubated at 37 C/5% CO2 for approximately 0.5 hour, 23 nL of compounds dissolved in DMSO, positive controls or DMSO only was transferred into the assay plate by a pintool work station (Kalypsys, San Diego, CA). The assay plates were incubated at 37 C/5% CO2 for 40 hours. After 5 uL per well of CellTiter-Glo reagent was added into each well of the assay plates, the plates were incubated for 30 min at room temperature and the luminescence intensity of the plates was measured using a ViewLux (PerkinElmer, Shelton, CT) plate reader.
Consider `CCCOC(C)=O`, for which the Potency result is “inactive”.
To `Cc1c(N=C=O)cccc1N=C=O` belongs “inactive”.
In the case of `O=C(O)c1ccccc1-n1cc(C(=O)O)c(=O)c2cc(Nc3c(F)cc(F)cc3Cl)c(Cl)cc21`, the Potency result was “inactive”.
The entry for `O=C1c2ccccc2C(=O)c2c1ccc(O)c2O` is “inactive”.
On to `CCCCOC(=O)CC#N`, for which the Potency result is “inactive”.
With `COc1ccc(/C=C/c2cc(OC)cc(=O)o2)cc1`, the Potency entry is “inactive”.
The figure for `O=C1c2ccccc2C(=O)C1c1ccc2ccccc2n1` is 1.91 µM (active); for `CCOC(OCC)OCC` it is “inactive”.
Turning to `C=CC(=O)NC(C)(C)C`, the Potency result is “inactive”.
Take `Nc1ccccc1Nc1ccccc1`: the Potency was 15.4 µM (active).
The figure for `CC(C)C[C@H](NC(=O)[C@H](Cc1ccccc1)NC(=O)c1cnccn1)B(O)O` is 11.9 nM (active) and 10.6 nM (active).
Consider `CCc1ccc2c(c1)C(=O)c1ccccc1C2=O`, for which the Potency result was “inactive”.
Regarding `CCC(CC)C(=O)O`, the Potency entry is “inactive”.
`C[C@@H](O)[C@H]1C(=O)N2C(C(=O)O)=C(S[C@@H]3CN[C@H](CNS(N)(=O)=O)C3)[C@H](C)[C@H]12`: the Potency result is “inactive”.
Regarding `O=C(O)CCc1nc2ccccc2[nH]1`, the Potency entry is “inactive”.
With `C1CCN(CN2CCCCC2)CC1`, the Potency entry was “inactive”.
Turning to `O=C(c1ccc(Cl)cc1)c1ccc(Cl)cc1`, the Potency entry was “inactive”.
To `CCCc1ccc(OC)cc1` belongs “inactive”.
Take `CC1(C)C(=O)NC(=O)N1CO`: the Potency entry was “inactive”.
With `O=c1c2ccccc2oc2ccccc12`, the Potency result was “inactive”.
As to `NC(=O)c1cc[n+](CC2=C(C(=O)[O-])N3C(=O)[C@@H](NC(=O)Cc4cccs4)[C@H]3SC2)cc1`, the Potency result was “inactive”.
For the compound `O=Cc1ccc(Cl)c([N+](=O)[O-])c1`, the Potency was 3.06 µM (active).
As for `CC(C)(Cc1c[nH]c2ccccc12)NCC(O)COc1ccccc1C#N` (stereo not given), the Potency is 16.8 µM (active).
Turning to `O=C(O)c1ccc2cc(O)ccc2c1`, the Potency result is “inactive”.
As for `O=C(OC1C[C@H]2CC[C@@H](C1)[N+]21CCCC1)C(O)(c1ccccc1)c1ccccc1` (stereo not given in full), the Potency entry was “inactive”.
`CC(C)Cc1nccs1`: the Potency entry is “inactive”.
The entry for `c1ccc(-c2ccc(-c3ccccc3)cc2)cc1` is “inactive”.
Regarding `CCCC(=O)OCCC(C)C`, the Potency entry was “inactive”.
To `CCCN(C1CCN(C(=O)C2CCNCC2)CC1)[C@@H]1CCc2ccc(OC)cc2C1` belongs 19.3 µM (active); to `CO[C@@H]1[C@@H](O[C@@H]2O[C@H](C)[C@@H](O[C@H]3C[C@@](C)(O)[C@@H](O)[C@H](C)O3)[C@H](N(C)C)[C@H]2O)[C@@H](CC=O)C[C@@H](C)[C@@H](O[C@@H]2CC[C@H](N(C)C)[C@@H](C)O2)/C=C/C=C/C[C@@H](C)OC(=O)C[C@H]1OC(C)=O`, 7.5 µM (active).
To `Clc1cc(Cl)c2c(c1)N=C1CCCCCN1C2` belongs 13.3 µM (active).
With `CCCCCCCCOCCCN`, the Potency is 6.86 µM (active).
The entry for `O=C1C=CCCC1` is “inactive”; for `COc1ccc(CN(CCN(C)C)c2ncccn2)cc1` it is “inactive”.
As to `Nc1ccc(F)cc1F`, the Potency entry is “inactive”.
The entry for `O=c1[nH][nH]c2ccccc12` is “inactive”; for `Nc1cccc2c(=O)[nH][nH]c(=O)c12` it is “inactive”.
For `CC(C)CCCCCOC(=O)CS`, the Potency was 54.5 µM (active).
As for `FC1(F)C(F)(F)C(F)(F)C2(F)C(F)(C1(F)F)C(F)(F)C(F)(F)C1(F)C(F)(F)C(F)(F)C(F)(F)C(F)(F)C12F` (stereo not given), the Potency entry was “inactive”.
Turning to `CC[C@H](NC(C)C)[C@H](O)c1ccc(O)c2[nH]c(=O)ccc12`, the Potency entry is “inactive”.
